# The supplement of paper PMC8728848
# This excerpt belongs to a sample that is enriched for the strongest signals.
# B1: WGA (Triticum vulgare) (protein)
# chain: QRCGEQGSNMECPNNLCCSQYGYCGMGGDYCGKGCQNGACWTSKRCGSQAGGATCPNNHCCSQYGHCGFGAEYCGAGCQGGPCRADIKCGSQSGGKLCPNNLCCSQWGFCGLGSEFCGGGCQSGACSTDKPCGKDAGGRVCTNNYCCSKWGSCGIGPGYCGAGCQSGGCDAVFAGAITANSTLLAE
# Legend:
# Experiment in all cases: glycan array binding signal (z-score within array); higher = stronger binding
# Settings in all cases: glycan notation: IUPAC condensed, linker removed
# [1] = molecular target: GlcNAc(b1-3)Gal(b1-4)GlcNAc(b1-2)Man(a1-3)[GlcNAc(b1-3)Gal(b1-4)GlcNAc(b1-2)Man(a1-6)]Man(b1-4)GlcNAc(b1-4)[Fuc(a1-6)]GlcNAc
# In short: (§1)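 Glycan array data came from 3228 arrays in the Consortium for Functional Glycomics database, and only arrays with an available protein sequence were kept. Glycan names were put into IUPAC-condensed notation, and columns mapping to the same glycan were averaged. The binding signal is a within-array Z-score, averaged across arrays of one protein sequence run at different concentrations or buffers and across linkers. A negative Z-score can be read as non-binding.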
# [2] = molecular target: GlcNAc(b1-3)Gal(b1-4)GlcNAc(b1-3)Gal(b1-4)GlcNAc
# In short: as §1
# [3] = molecular target: GlcNAc(b1-3)Gal(b1-4)GlcNAc(b1-3)GalNAc
# In short: as §1
# [4] = molecular target: GlcNAc(b1-4)GlcNAc(b1-4)GlcNAc
# In short: as §1
# [5] = molecular target: GlcNAc(b1-4)GlcNAc(b1-4)GlcNAc(b1-4)GlcNAc(b1-4)GlcNAc
# In short: as §1
# [6] = molecular target: GlcNAc(b1-4)GlcNAc(b1-4)GlcNAc(b1-4)GlcNAc(b1-4)GlcNAc(b1-4)GlcNAc
# In short: as §1
# [7] = molecular target: Neu5Ac(a2-3)Gal(b1-4)GlcNAc(b1-2)Man
# In short: as §1
# [8] = molecular target: Neu5Ac(a2-3)Gal(b1-4)GlcNAc(b1-3)Gal(b1-4)GlcNAc(b1-3)GalNAc
# In short: as §1
# [9] = molecular target: Neu5Ac(a2-3)Gal(b1-4)GlcNAc(b1-3)Gal(b1-4)GlcNAc(b1-3)[Neu5Ac(a2-3)Gal(b1-4)GlcNAc(b1-3)Gal(b1-4)GlcNAc(b1-6)]GalNAc
# In short: as §1
# [10] = molecular target: Neu5Ac(a2-6)Gal(b1-4)GlcNAc(b1-2)[Neu5Ac(a2-6)Gal(b1-4)GlcNAc(b1-4)]Man(a1-3)[GlcNAc(b1-4)][Neu5Ac(a2-6)Gal(b1-4)GlcNAc(b1-2)[Neu5Ac(a2-6)Gal(b1-4)GlcNAc(b1-6)]Man(a1-6)]Man(b1-4)GlcNAc(b1-4)GlcNAc
# In short: as §1
# [11] = molecular target: Neu5Ac(a2-6)Gal(b1-4)GlcNAc(b1-3)Gal(b1-4)GlcNAc(b1-6)[Gal(b1-3)]GalNAc
# In short: as §1
# [12] = molecular target: Neu5Ac(a2-6)Gal(b1-4)GlcNAc(b1-6)GalNAc
# In short: as §1
# [13] = molecular target: Neu5Ac(a2-6)Gal(b1-4)GlcNAc6S
# In short: as §1
# [14] = molecular target: Neu5Ac(a2-6)GlcNAc(b1-4)GlcNAc(b1-4)GlcNAc
# In short: as §1
# [15] = molecular target: Neu5Ac(a2-8)Neu5Ac(a2-8)Neu5Ac(a2-3)Gal(b1-4)Glc
# In short: as §1
# [16] = molecular target: Neu5Gc(a2-6)GalNAc
# In short: as §1
binder,measurement,setting,value
B1,glycan array binding signal (z-score),[1],1.15
same,glycan array binding signal (z-score),[2],1.71
same,glycan array binding signal (z-score),[3],-0.359
same,glycan array binding signal (z-score),[4],3.8
same,glycan array binding signal (z-score),[5],5.62
same,glycan array binding signal (z-score),[6],5.15
same,glycan array binding signal (z-score),[7],-0.304
same,glycan array binding signal (z-score),[8],-0.353
same,glycan array binding signal (z-score),[9],-0.001
same,glycan array binding signal (z-score),[10],-0.366
same,glycan array binding signal (z-score),[11],-0.248
same,glycan array binding signal (z-score),[12],-0.307
same,glycan array binding signal (z-score),[13],-0.359
same,glycan array binding signal (z-score),[14],3.14
same,glycan array binding signal (z-score),[15],-0.35
same,glycan array binding signal (z-score),[16],-0.324
